Laboratory results: PubChem BioAssay
Where “and” joins values, the source holds several entries; their conditions need not be identical. Equal values may be shown once. Calls of active or inactive are those of the source.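 How the source made its calls, unless noted: active means thallium flux through the channel raised or lowered by more than 3 SD from vehicle-only wells, actives on both sides; inactive means the rest.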

How the values were obtained:
[1] = molecular target: 6-phosphogluconate dehydrogenase, decarboxylating (Homo sapiens) (UniProt P52209); experiment: inhibition of human phosphogluconate dehydrogenase – biochemical, recombinant enzyme, NADPH absorbance, primary screen (AID 1159550;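 active means at least 20% inhibition of 6-phosphogluconate dehydrogenase activity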); settings: recombinant 6PGD, NADPH absorbance 341 nm; at 10 µM; stronger effect = higher value
Sequence of 6-phosphogluconate dehydrogenase, decarboxylating (Homo sapiens) (P52209 whole entry, looked up): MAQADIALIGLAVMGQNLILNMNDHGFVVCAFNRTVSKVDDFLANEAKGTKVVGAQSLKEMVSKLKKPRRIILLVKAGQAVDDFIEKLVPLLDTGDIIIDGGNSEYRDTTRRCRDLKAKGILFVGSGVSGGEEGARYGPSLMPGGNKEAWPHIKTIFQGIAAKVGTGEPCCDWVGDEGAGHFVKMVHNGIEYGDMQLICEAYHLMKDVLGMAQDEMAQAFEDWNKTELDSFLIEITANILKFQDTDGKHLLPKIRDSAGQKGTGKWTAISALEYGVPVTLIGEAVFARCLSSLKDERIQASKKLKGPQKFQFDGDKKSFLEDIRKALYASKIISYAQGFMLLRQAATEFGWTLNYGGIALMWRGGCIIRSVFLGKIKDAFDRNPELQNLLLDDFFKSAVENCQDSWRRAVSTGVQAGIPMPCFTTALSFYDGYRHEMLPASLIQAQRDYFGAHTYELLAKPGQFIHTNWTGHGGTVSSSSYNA

[2] = P. berghei load reduction in hepatocytes – cell-based, HepG2, luciferase luminescence, HepG2 viability, primary screen (AID 624349; in the data active means parasite load remaining mostly below about 12%, no sharp cut-off; inactive means mostly above about 10%;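 further: 100% = mean of DMSO negative control wells on the same plate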); settings: P. berghei liver stage in HepG2, luciferase luminescence, concentration not given here; parasite load remaining: stronger effect = lower value; viability: measured here: HepG2 viability without parasites
[3] = signal quenchers or enhancers, Cy5 substrate/SSB – biochemical, NIH Clinical Collection, E. coli SSB, artefact control for HCV NS3 helicase inhibitor project (AID 743268; call rule not given here); settings: Cy5-oligo bound E. coli SSB, fluorescence interference
[4] = system: Hepatitis C virus NS3 helicase; experiment: blockers of NS3h binding to DNA – biochemical, fluorescence polarization, NIH Clinical Collection, primary screen (AID 743270; call rule not given here); settings: NS3 helicase binding to Cy5-dT15 DNA, stronger effect = higher value, concentration not given here
[5] = molecular target: Single-stranded DNA-binding protein (Escherichia coli (strain K12)) (UniProt P0AGE0); experiment: SSB-ssDNA binding inhibitors – biochemical, fluorescence polarization, NIH Clinical Collection, counter-screen for HCV NS3 helicase inhibitor project (AID 743271; in the data active means inhibition above about 28%); settings: E. coli SSB-DNA binding, stronger effect = higher value, concentration not given here
[6] = compounds distorting NS3 helicase fluorescence signal – biochemical, NIH Clinical Collection, artefact control for HCV NS3 helicase inhibitor project (AID 743272; call rule not given here;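 further: HCV NS3 helicase with a Cy5 labelled single stranded DNA probe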); settings: fluorescence interference counterscreen, HCV NS3 helicase assay; stronger effect = lower value
[7] = modulation of C. elegans fzo-1 (AID 1259413; call rule not given here;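 further: fzo-1 mutant C. elegans worms in liquid wells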); settings: C. elegans fzo-1 modulator screen, mean read-out; stronger effect = higher value
[8] = EMT-state selective cytotoxicity in co-culture – imaging, PC-3E GFP, TEM4-18 mCherry, primary screen (AID 1345086;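 active means compounds killing one labelled cell type while sparing the other, by normalised counts and ratio limits, not self-fluorescent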;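 on all read-outs here: cells exposed to compound for 72 h before imaging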;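 on red/green cell ratio (normalised): normalised mesenchymal count divided by normalised epithelial count so high means epithelial killing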); settings: PC-3E GFP / TEM4-18 mCherry co-culture, imaging cell counts, at 1 µM; for red/green cell ratio (normalised): actives lie on both sides, counts scaled to control wells, 1 = unselective
[9] = viability loss with induced miR-34 in A549 – imaging, A549 dox-inducible miR-34, nuclei and caspase counts, primary screen (AID 1347080;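 active means compounds whose cell count with miR-34 switched on is under 0.7 times the count with it off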); settings: A549 miR-34 inducible, Hoechst nuclei count, 48 h
[10] = MELAS cybrid and Rieske KO viability enhancers – cell-based, MELAS cybrids, Rieske KO mouse fibroblasts, CellTiter-Glo, primary screen (AID 1508586;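 active means mean z-score across replicates of 1.96 or higher in either the MELAS or the Rieske mutant cell line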;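 further: z relative to plate mean and SD of compound and empty wells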); settings: low glucose
[11] = molecular target: Mitogen-activated protein kinase 7 (Homo sapiens) (UniProt Q13164); experiment: Gal4-ERK5 driven luciferase induction – cell-based, HTS, primary screen (AID 1508626;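 active means luciferase signal above three times the same-plate solvent-only control wells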;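 further: luciferase driven by Gal4-ERK5 fusion binding five Gal4 sites before minimal TATA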); settings: HeLa Gal4-ERK5 transactivation, 18 h, at 5 µM, stronger effect = higher value
Sequence of Mitogen-activated protein kinase 7 (Homo sapiens) (Q13164 whole entry, looked up, the tested form may be a part): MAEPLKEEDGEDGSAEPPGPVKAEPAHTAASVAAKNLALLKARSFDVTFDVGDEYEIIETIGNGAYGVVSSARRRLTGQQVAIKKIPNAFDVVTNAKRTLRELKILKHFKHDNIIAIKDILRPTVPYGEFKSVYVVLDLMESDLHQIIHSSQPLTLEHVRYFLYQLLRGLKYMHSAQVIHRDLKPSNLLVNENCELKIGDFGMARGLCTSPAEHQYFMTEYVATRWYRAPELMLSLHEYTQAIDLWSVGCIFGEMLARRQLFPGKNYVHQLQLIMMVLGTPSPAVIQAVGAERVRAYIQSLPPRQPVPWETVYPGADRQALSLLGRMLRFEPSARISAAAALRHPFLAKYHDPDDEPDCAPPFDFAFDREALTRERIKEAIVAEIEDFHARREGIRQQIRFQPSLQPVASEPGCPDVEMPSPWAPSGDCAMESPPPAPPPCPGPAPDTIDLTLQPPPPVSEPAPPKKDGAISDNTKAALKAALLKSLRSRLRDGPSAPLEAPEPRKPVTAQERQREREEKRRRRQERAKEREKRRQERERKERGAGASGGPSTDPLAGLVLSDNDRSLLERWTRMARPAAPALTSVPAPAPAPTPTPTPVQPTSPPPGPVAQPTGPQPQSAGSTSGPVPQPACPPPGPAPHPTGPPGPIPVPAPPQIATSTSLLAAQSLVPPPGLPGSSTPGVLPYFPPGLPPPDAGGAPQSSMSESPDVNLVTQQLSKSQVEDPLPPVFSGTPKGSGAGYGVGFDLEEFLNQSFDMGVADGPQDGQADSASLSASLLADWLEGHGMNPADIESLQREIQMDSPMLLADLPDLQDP

[12] = system: F380Y; experiment: BK channel mutant inhibitors and activators – cell-based, U2OS BacMam, thallium flux, beta subunits, selectivity assay, profiling panel (AID 1259406); settings: U2OS BacMam BK variants, at 30 µM;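 further: initial slope of Thallos dye fluorescence rise after thallium is added; log ratio against the mean of 0.3% DMSO vehicle wells on the same plate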
[13] = system: F380Y/beta1; experiment: as above; settings: U2OS BacMam BK variants, at 30 µM
[14] = system: F380Y/beta2Delta; experiment: as above; settings: U2OS BacMam BK variants, at 30 µM
[15] = system: F380Y/beta4; experiment: as above; settings: U2OS BacMam BK variants, at 30 µM
[16] = molecular target: Calcium-activated potassium channel subunit alpha-1 (Homo sapiens) + Leucine-rich repeat-containing protein 26 (Homo sapiens) (UniProt Q12791+Q2I0M4); experiment: as above; settings: U2OS BacMam BK variants, F380Y/Slo1WT/gamma1, at 30 µM
Sequence of Calcium-activated potassium channel subunit alpha-1 (Homo sapiens) + Leucine-rich repeat-containing protein 26 (Homo sapiens) (Q2I0M4 whole entry, looked up, one chain of several): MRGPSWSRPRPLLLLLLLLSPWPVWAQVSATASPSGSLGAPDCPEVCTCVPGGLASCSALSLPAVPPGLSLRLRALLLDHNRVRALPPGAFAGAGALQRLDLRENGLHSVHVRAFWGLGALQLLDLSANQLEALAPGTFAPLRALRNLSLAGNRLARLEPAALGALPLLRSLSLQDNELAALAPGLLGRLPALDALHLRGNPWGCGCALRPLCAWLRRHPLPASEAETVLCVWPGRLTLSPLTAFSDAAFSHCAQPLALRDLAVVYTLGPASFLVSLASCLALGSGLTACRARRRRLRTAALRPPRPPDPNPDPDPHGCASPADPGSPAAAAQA

[17] = system: R275C; experiment: as above; settings: U2OS BacMam BK variants, at 30 µM
[18] = system: R275C/beta1; experiment: as above; settings: U2OS BacMam BK variants, at 30 µM
[19] = system: R275C/beta2Delta; experiment: as above; settings: U2OS BacMam BK variants, at 30 µM
[20] = drug combination growth inhibition, ovarian cancer – cell-based, oncology-focused library, rucaparib conditional, profiling panel (AID 1508598;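 active means normalized viability below 100% at a tested concentration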); settings: patient-derived ovarian cancer cells, CellTiter-Glo viability, 144 h, stronger effect = lower value
[21] = measured here: epithelial PC-3E GFP cell survival
[22] = measured here: mesenchymal TEM4-18 mCherry cell survival
[23] = stronger effect = lower value, cell number ratio, induced over uninduced
[24] = measured here: relative caspase fold change +Dox/-Dox
[25] = measured here: total cells with miR-34 induction, stronger effect = lower value
[26] = measured here: total cells without miR-34 induction
[27] = MELAS cybrid survival, CellTiter-Glo 48 h, stronger effect = higher value
[28] = Rieske KO mouse fibroblast survival, CellTiter-Glo 72 h

COc1cc2c(cc1O)[C@@H](Cc1ccc(O)cc1)[N+](C)(C)CC2
inactive: inhibition [1] 16.9%

CC(=O)O[C@H]1CC[C@]2(C)C3=CC(=O)[C@@]4(C)C(C[C@@H]5OC6(OCC(C)CC6Br)C(C)[C@@H]54)C3CC[C@H]2C1 (stereo partly drawn)
inactive: inhibition [1] 6.67%

CCCCC(=O)N(Cc1ccc(-c2ccccc2-c2nn[nH]n2)cc1)[C@H](C(=O)O)C(C)C
8430 and 12500: cell count [9, 26]
89.7% and 98.7% and 73.8%: viability [2]
0.0466 and -1.21: z-score [10, 28]
1.3: normalised cell number [8, 22]
8040 and 10600: cell count [9, 25]
1.14: normalised cell number [8, 21]
inactive: parasite load remaining [2] 147% and 47.5% and 92.3% | fluorescence ratio [3] 1.07 | inhibition [4] 4.36% | inhibition [5] 4.52% | fluorescence ratio [6] 1.05 | inhibition [1] -2.51% | mean signal [7] 250 | red/green cell ratio (normalised) [8] 1.14 | fold change [9, 23] 0.954 and 0.853 | z-score [10, 27] 0.123 and -0.397 | luciferase signal [11] 56 AU | log fold change Tl+ flux [12] 0.0751 | log fold change Tl+ flux [13] -0.0013 | log fold change Tl+ flux [14] 0.0113 | log fold change Tl+ flux [15] -0.00671 | log fold change Tl+ flux [16] 0.0422 | log fold change Tl+ flux [17] -0.0315 | log fold change Tl+ flux [18] 0.0112 | log fold change Tl+ flux [19] 0.014
0.477 and 2.43: fold change [9, 24]

C=C1C(CCl)(CCl)C2(Cl)C(Cl)C(Cl)C1(Cl)C2(Cl)Cl (stereo not drawn)
inactive: inhibition [1] -11.7%

CC[C@@H](CC[C@@H](C)[C@H]1CC[C@H]2[C@@H]3CC[C@H]4C[C@@H](O)CC[C@]4(C)[C@H]3CC[C@]12C)C(C)C
inactive: inhibition [1] -13.2%

O=[N+]([O-])c1cccc2cn[nH]c12
68.7%: viability [2]
10200 and 8750 and 8260: cell count [9, 25]
inactive: parasite load remaining [2] 55.2% | fluorescence ratio [3] 0.99 | inhibition [4] 1.53% | inhibition [5] -2.76% | fluorescence ratio [6] 0.97 | inhibition [1] -14.4% | mean signal [7] 242 | red/green cell ratio (normalised) [8] 0.79 | fold change [9, 23] 1.03 and 0.867 and 0.91 | log fold change Tl+ flux [12] 0.0311 | log fold change Tl+ flux [13] 0.0616 | log fold change Tl+ flux [14] -0.000818 | log fold change Tl+ flux [15] 0.0331 | log fold change Tl+ flux [16] 0.0381 | log fold change Tl+ flux [17] -0.025 | log fold change Tl+ flux [18] -0.0288 | log fold change Tl+ flux [19] 0.0285
1.13: normalised cell number [8, 22]
9850 and 10100 and 9080: cell count [9, 26]
1.44: normalised cell number [8, 21]
0.865 and 1.54 and 0.678: fold change [9, 24]

CC(=O)O[C@H]1CCC2(C)C(=CCC3C2CCC2(C)C3CC3OC4(CCC(C)CO4)C(C)C32)C1 (stereo partly drawn)
inactive: inhibition [1] -0.838%

CCc1ccc(CCOc2ccc(CC3SC(=O)NC3=O)cc2)nc1 (stereo not drawn)
inactive: fluorescence ratio [3] 1.03 | inhibition [4] 0.4% | inhibition [5] 3.75% | fluorescence ratio [6] 0.9 | inhibition [1] 6.81% | mean signal [7] 259 | red/green cell ratio (normalised) [8] 1.07 | viability ([20]; at 0.000305 µM, OCI-C5x cells, with rucaparib 10 µM, 100% = cells with rucaparib alone) 119% | viability ([20]; at 0.000305 µM, OCI-C5x cells, without rucaparib) 118% | viability ([20]; at 0.00122 µM, OCI-C5x cells, with rucaparib 10 µM, 100% = cells with rucaparib alone) 120% | viability ([20]; at 0.00122 µM, OCI-C5x cells, without rucaparib) 116% | viability ([20]; at 0.00122 µM, OCI-P5x cells, without rucaparib) 100% | viability ([20]; at 0.00488 µM, OCI-C5x cells, with rucaparib 10 µM, 100% = cells with rucaparib alone) 108% | viability ([20]; at 0.00488 µM, OCI-C5x cells, without rucaparib) 126% | viability ([20]; at 0.00488 µM, OCI-P5x cells, with rucaparib 20 µM, 100% = cells with rucaparib alone) 102% | viability ([20]; at 0.00488 µM, OCI-P5x cells, without rucaparib) 105% | viability ([20]; at 0.0195 µM, OCI-C5x cells, with rucaparib 10 µM, 100% = cells with rucaparib alone) 120% | viability ([20]; at 0.0195 µM, OCI-C5x cells, without rucaparib) 126% | viability ([20]; at 0.0195 µM, OCI-P5x cells, with rucaparib 20 µM, 100% = cells with rucaparib alone) 105% | viability ([20]; at 0.0195 µM, OCI-P5x cells, without rucaparib) 104% | viability ([20]; at 0.0781 µM, OCI-C5x cells, with rucaparib 10 µM, 100% = cells with rucaparib alone) 124% | viability ([20]; at 0.0781 µM, OCI-C5x cells, without rucaparib) 113% | viability ([20]; at 0.0781 µM, OCI-P5x cells, with rucaparib 20 µM, 100% = cells with rucaparib alone) 101% | viability ([20]; at 0.0781 µM, OCI-P5x cells, without rucaparib) 110% | viability ([20]; at 0.313 µM, OCI-C5x cells, with rucaparib 10 µM, 100% = cells with rucaparib alone) 105% | viability ([20]; at 0.313 µM, OCI-C5x cells, without rucaparib) 115% | viability ([20]; at 0.313 µM, OCI-P5x cells, with rucaparib 20 µM, 100% = cells with rucaparib alone) 103% | viability ([20]; at 0.313 µM, OCI-P5x cells, without rucaparib) 113% | viability ([20]; at 1.25 µM, OCI-C5x cells, with rucaparib 10 µM, 100% = cells with rucaparib alone) 111% | viability ([20]; at 1.25 µM, OCI-C5x cells, without rucaparib) 123% | viability ([20]; at 1.25 µM, OCI-P5x cells, with rucaparib 20 µM, 100% = cells with rucaparib alone) 104% | viability ([20]; at 1.25 µM, OCI-P5x cells, without rucaparib) 118% | viability ([20]; at 5 µM, OCI-C5x cells, with rucaparib 10 µM, 100% = cells with rucaparib alone) 105% | viability ([20]; at 5 µM, OCI-C5x cells, without rucaparib) 123% | viability ([20]; at 5 µM, OCI-P5x cells, with rucaparib 20 µM, 100% = cells with rucaparib alone) 103% | viability ([20]; at 5 µM, OCI-P5x cells, without rucaparib) 111% | luciferase signal [11] 48 AU | log fold change Tl+ flux [12] 0.00439 | log fold change Tl+ flux [13] 0.0033 | log fold change Tl+ flux [14] 0.0296 | log fold change Tl+ flux [15] 0.017 | log fold change Tl+ flux [16] 0.0101 | log fold change Tl+ flux [17] -0.057 | log fold change Tl+ flux [18] -0.028 | log fold change Tl+ flux [19] -0.0196
active: viability ([20]; at 0.000305 µM, OCI-P5x cells, with rucaparib 20 µM, 100% = cells with rucaparib alone) 88.4% | viability ([20]; at 0.000305 µM, OCI-P5x cells, without rucaparib) 95.9% | viability ([20]; at 0.00122 µM, OCI-P5x cells, with rucaparib 20 µM, 100% = cells with rucaparib alone) 97.3%
1.18: normalised cell number [8, 21]
1.27: normalised cell number [8, 22]

CC(C)NCC(O)COc1ccc(CC(N)=O)cc1 (stereo not drawn)
1.09: normalised cell number [8, 22]
inactive: fluorescence ratio [3] 1.03 | inhibition [4] -0.45% | inhibition [5] 0.29% | fluorescence ratio [6] 0.98 | inhibition [1] -17.1% | mean signal [7] 244 | red/green cell ratio (normalised) [8] 0.99 | z-score [10, 27] -0.4 | luciferase signal [11] 52 AU | log fold change Tl+ flux [12] -0.0247 | log fold change Tl+ flux [13] 0.000846 | log fold change Tl+ flux [14] 0.00577 | log fold change Tl+ flux [15] 0.0375 | log fold change Tl+ flux [16] -0.00874 | log fold change Tl+ flux [17] -0.00467 | log fold change Tl+ flux [18] 0.0259 | log fold change Tl+ flux [19] -0.0455
1.11: normalised cell number [8, 21]
-0.19: z-score [10, 28]

CC(C)NCC(O)COc1cccc2ccccc12 (stereo not drawn)
1.31: normalised cell number [8, 22]
inactive: fluorescence ratio [3] 1.01 | inhibition [4] -8.64% | inhibition [5] 2.57% | fluorescence ratio [6] 0.93 | inhibition [1] 13.6% | mean signal [7] 249 | red/green cell ratio (normalised) [8] 1.4 | luciferase signal [11] 48 AU | log fold change Tl+ flux [12] 0.0569 | log fold change Tl+ flux [13] -0.00888 | log fold change Tl+ flux [14] 0.058 | log fold change Tl+ flux [15] 0.0503 | log fold change Tl+ flux [16] -0.019 | log fold change Tl+ flux [17] -0.0109 | log fold change Tl+ flux [18] 0.0491
active: log fold change Tl+ flux [19] 0.188
0.94: normalised cell number [8, 21]

O=C1C[C@@H](c2ccccc2)Oc2cc(O)cc(O)c21
inactive: inhibition [1] 17.2%
